Laboratory results from PubChem BioAssay AID1159580 (chemical genetic matrix, 2015).
Screen size: about 5,500 compounds; about 2,000 (36%) were called active. Roughly 18% stayed inconclusive and do not appear here. Rule as the data show it: active = normalized growth mostly below about 0.91 (no sharp cut-off); inconclusive = no clear call, values can overlap the other calls; inactive = mostly above about 0.92. The list shows a part of the results.

Test: chemical genetic growth profiling, strain panel (AID 1159580);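 also: tested at 20 µM; growth read once vehicle control cultures reached saturation at 30 °C; 1 = growth at the plate median or of vehicle wells; lower values mean less growth of the strain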
Conditions: S. cerevisiae deletion strains, growth OD

Measured: normalized growth

CC(C)c1ccc2c(c1O)CC[C@H]1C3=C(CC[C@]21C)C(=O)OC3
inactive: locus YJL187C, strain SWE1, hits give low values 0.985 | locus YJR043C, strain POL32, hits give low values 0.865 | locus YJR066W, strain TOR1, hits give low values 0.898 | locus YKL009W, strain mrt4, hits give low values 0.935 | locus YKL068W, hits give low values 0.946 | locus YKL160W, strain elf1, hits give low values 0.956 | locus YKR026C, strain gcn3, hits give low values 0.931 | locus YKR091W, strain srl3, hits give low values 0.967 | locus YLL001W, strain dnm1, hits give low values 0.967 | locus YLL026W, hits give low values 0.962 | locus YLL041C, strain sdh2, hits give low values 0.97 | locus YLR027C, strain aat2, hits give low values 0.964 | locus YLR058C, strain SHM2, hits give low values 0.911 | locus YLR102C, strain apc9, hits give low values 0.954 | locus YLR113W, strain HOG1, hits give low values 0.909 | locus YLR221C, strain rsa3, hits give low values 0.96 | locus YLR258W, strain gsy2, hits give low values 0.951 | locus YLR262C, strain YPT6, hits give low values 0.667 | locus YLR268W, strain sec22, hits give low values 0.923 | locus YLR342W, strain FKS1, hits give low values 0.987 | locus YLR357W, strain rsc2, hits give low values 0.991 | locus YLR370C, strain arc18, hits give low values 0.965 | locus YLR384C, strain iki3, hits give low values 0.967 | locus YML016C, strain PPZ1, hits give low values 0.969 | locus YML032C, strain rad52, hits give low values 0.912 | locus YML120C, strain ndi1, hits give low values 0.968 | locus YML124C, strain tub3, hits give low values 0.988 | locus YMR058W, strain fet3, hits give low values 0.961 | locus YMR078C, strain ctf18, hits give low values 0.923 | locus YMR125W, strain sto1, hits give low values 0.949 | locus YMR129W, hits give low values 0.96 | locus YMR205C, strain PFK2, hits give low values 0.88 | locus YMR223W, strain ubp8, hits give low values 0.91 | locus YMR231W, strain pep5, hits give low values 0.975 | locus YMR263W, strain SAP30, hits give low values 0.896 | locus YNL067W, strain RPL9B, hits give low values 0.932 | locus YNL183C, strain NPR1, hits give low values 0.924 | locus YNL209W, strain ssb2, hits give low values 0.972 | locus YNL248C, strain rpa49, hits give low values 0.957 | locus YNL250W, strain rad50, hits give low values 0.971 | locus YNL271C, strain bni1, hits give low values 0.992 | locus YNL298W, strain CLA4, hits give low values 0.957 | locus YNL322C, strain KRE1 (second series), hits give low values 0.973 | locus YNR049C, strain mso1, hits give low values 0.976 | locus YNR052C, strain pop2, hits give low values 0.953 | locus YOL012C, strain htz1 0.499 | locus YOL147C, strain pex11, hits give low values 0.933 | locus YOR001W, strain rrp6, hits give low values 0.985 | locus YOR061W, strain CKA2, hits give low values 0.964 | locus YOR069W, strain VPS5, hits give low values 0.944 | locus YOR070C, strain gyp1, hits give low values 0.956 | locus YOR080W, strain dia2, hits give low values 0.986 | locus YOR083W, strain WHI5, hits give low values 0.966 | locus YOR106W, strain vam3, hits give low values 0.999 | locus YOR136W, strain idh2, hits give low values 0.929 | locus YOR144C, strain elg1, hits give low values 0.958 | locus YOR231W, strain MKK1, hits give low values 0.942 | locus YOR265W, strain rbl2, hits give low values 0.963 | locus YOR270C, strain vph1, hits give low values 0.794 | locus YOR290C, strain snf2, hits give low values 0.909 | locus YOR316C, strain cot1, hits give low values 0.968 | locus YPL051W, strain arl3, hits give low values 0.932 | locus YPL078C, strain atp4, hits give low values 0.934 | locus YPL106C, strain sse1, hits give low values 0.965 | locus YPL240C, strain hsp82, hits give low values 0.971 | locus YPL256C, strain CLN2, hits give low values 0.876 | locus YPR119W, strain clb2, hits give low values 0.951 | locus YPR141C, strain kar3, hits give low values 0.965 | locus YPR167C, strain met16, hits give low values 0.947 | strain wtn01, hits give low values 0.965
active: locus YJR075W, strain HOC1, hits give low values 0.866 | locus YKL085W, strain MDH1 (second series), hits give low values 0.918 | locus YKL085W, strain MDH1, hits give low values 0.918 | locus YKR001C, strain vps1, hits give low values 0.834 | locus YLR039C, strain RIC1, hits give low values 0.628 | locus YLR262C, strain YPT6 (second series), hits give low values 0.816 | locus YLR320W, strain mms22, hits give low values 0.863 | locus YLR330W, strain CHS5, hits give low values 0.638 | locus YLR342W, strain FKS1 (second series), hits give low values 0.65 | locus YLR418C, strain cdc73, hits give low values 0.7 | locus YMR307W, strain GAS1, hits give low values 0.474 | locus YNL071W, strain lat1, hits give low values 0.853 | locus YNL233W, strain BNI4, hits give low values 0.723 | locus YNL307C, strain MCK1, hits give low values 0.536 | locus YOR184W, strain ser1, hits give low values 0.671 | locus YPL055C, strain LGE1, hits give low values 0.598 | locus YPL241C, strain CIN2, hits give low values 0.911 | locus YPR163C, strain tif3, hits give low values 0.794
